Screening data deposited in PubChem BioAssay by The Scripps Research Institute Molecular Screening Center.
A selection: hits, their analogues and other compounds. The true share with any hit is near 2.8%.
pPAFAH inh – inhibitors of human plasma PAF acetylhydrolase (pPAFAH) | Q13093 | inhibition, % at 3.39 µM | recombinant pPAFAH, FP-rhodamine probe fluorescence polarization | hit rate 1.5% among 330,000;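 active = inhibition above the mean inhibition across the screen plus 3 SD, cut at about 25% in these data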;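 note: inhibitors block binding of the rhodamine activity-based probe so polarization drops; 0% = enzyme with DMSO and 100% = wells lacking pPAFAH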
PAFAH1B3 FP inh – inhibitors of human PAFAH1B3; Q15102; recombinant PAFAH1B3, FP-rhodamine probe, fluorescence polarization; AID 492972; hit rate 0.28% among 340,000; inhibition, % at 3.39 µM;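 active = inhibition above the screen-wide average of all tested compounds plus 3 SD, cut at about 25% in these data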;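 note: 0% = enzyme with DMSO only and 100% = wells lacking PAFAH1B3 protein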
HTRA1 inhibitor – blocks human HTRA1 serine peptidase. AID 504803. Q92743. recombinant HTRA1, FP-rhodamine activity-based probe, fluorescence polarization. inhibition, % at 5.96 µM. hit rate 0.5% among 340,000; in the data active = inhibition above about 36%;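 note: 0% = enzyme with DMSO and 100% = wells lacking enzyme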
PAFAH1B2 FP inh – blocks human PAF acetylhydrolase 1b catalytic subunit 2. P68402. recombinant PAFAH1B2, FP-rhodamine activity probe, fluorescence polarization. inhibition, % at 3.39 µM. hit rate 1.2% among 340,000;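 active = inhibition above the mean of all tested compounds plus 3 SD, cut at about 24% in these data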;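 note: 0% = enzyme with DMSO and 100% = wells lacking PAFAH1B2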
DAGLB inhibitor – blocks human DAGLB lipase activity; inhibition, % at 5.17 µM; HEK293T DAGLB membrane lysate, EnzChek fluorogenic substrate; AID 504411; Q8NCG7; hit rate 0.059% among 340,000; in the data active = inhibition above about 34%;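 note: 0% = enzyme with vehicle and 100% = wells lacking enzyme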
Target sequence (Q8NCG7 whole entry, looked up): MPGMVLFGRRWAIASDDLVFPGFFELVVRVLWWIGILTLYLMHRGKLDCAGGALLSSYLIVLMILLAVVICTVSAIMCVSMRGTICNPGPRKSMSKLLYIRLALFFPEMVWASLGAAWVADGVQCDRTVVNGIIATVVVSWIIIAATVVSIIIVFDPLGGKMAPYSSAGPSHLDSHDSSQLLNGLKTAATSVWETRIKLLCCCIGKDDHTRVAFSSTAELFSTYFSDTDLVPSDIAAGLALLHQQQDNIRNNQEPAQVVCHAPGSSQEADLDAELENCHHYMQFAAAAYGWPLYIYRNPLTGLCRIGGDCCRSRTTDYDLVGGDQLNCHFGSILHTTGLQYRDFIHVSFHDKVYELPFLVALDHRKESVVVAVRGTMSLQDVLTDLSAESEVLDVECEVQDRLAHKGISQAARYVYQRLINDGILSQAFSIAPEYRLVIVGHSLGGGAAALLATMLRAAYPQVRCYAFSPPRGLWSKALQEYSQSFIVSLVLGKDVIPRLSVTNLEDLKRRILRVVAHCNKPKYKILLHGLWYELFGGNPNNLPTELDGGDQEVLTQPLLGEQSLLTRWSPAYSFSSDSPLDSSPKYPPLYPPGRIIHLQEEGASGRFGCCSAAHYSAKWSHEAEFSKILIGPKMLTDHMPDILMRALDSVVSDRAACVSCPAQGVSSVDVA
PAFAH2 inh – inhibitors of human PAFAH2; Q99487; hit rate 0.99% among 340,000; recombinant PAFAH2, FP-rhodamine activity probe, fluorescence polarization; inhibition, % at 3.39 µM;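 active = inhibition above the mean over all tested compounds plus 3 SD, cut at about 30% in these data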;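 note: inhibitors block probe labeling of enzyme so polarization drops; 0% = enzyme with DMSO and 100% = wells lacking PAFAH2 protein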
HTRA1 inh conf – HTRA1 (human) inhibition, confirmation. shares compounds with HTRA1 inhibitor. recombinant HTRA1, FP-rhodamine activity-based probe, fluorescence polarization. inhibition, % at 5.96 µM. hit rate 66% among 1,600. AID 540248;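 active = mean inhibition over three repeats above a set limit taken from the earlier primary screen, cut at about 37% in these data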;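 note: 0% = HTRA1 with DMSO and 100% = wells lacking HTRA1; inhibitors block probe binding so polarization drops and inhibition rises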
An asterisk follows results filed as active; . = no result given; ! = repeats disagree.

SMILES | pPAFAH inh | PAFAH1B3 FP inh | HTRA1 inhibitor | PAFAH1B2 FP inh | DAGLB inhibitor | PAFAH2 inh | HTRA1 inh conf
COc1cc2nc(Nc3ccc(C)c(Cl)c3)nc(N)c2cc1OC | 22 | 20 | 36* | 12 | 2 | 10 | 46*
CN1CCN(C(c2ccccn2)c2cc(Cl)c3cccnc3c2O)CC1 (stereo not given) | 11 | 18 | 39* | 4 | 4 | 6 | 66*
COc1ccc(NC2CC(=O)N(c3cccc([N+](=O)[O-])c3)C2=O)cc1 (stereo not given) | 3 | 7 | 2 | 0 | 5 | 18 | .
Cc1ccnc(Nc2nc(-c3ccc(O)cc3O)cs2)c1 | 14 | 22 | 37* | 8 | 3 | 7 | 44*
O=C(CSc1nc2ccccc2c(=O)n1-c1ccc(F)cc1)NC1CCS(=O)(=O)C1 (stereo not given) | . | 4 | 7 | 5 | 0 | -2 | .
CN1c2ccccc2N(C)C1(C)c1cccc2ccccc12 | 8 | 13 | 47* | 1 | 5 | 5 | -2
CCC1Oc2ccccc2N(CC(=O)N2CC(C)CC(C)C2)C1=O (stereo not given) | . | . | 0 | . | -1 | . | .
O=Cc1cc(N=Nc2ccccc2Cl)ccc1O | 28* | 13 | 38* | 9 | 34 | 10 | 54*
CCc1ccc2[nH]c3nc(N/N=C/c4ccc(O)cc4O)nnc3c2c1 | 28* | 26* | 61* | 23 | 6 | 14 | 63*
CCN(C(=O)c1cnc(NC(C)C)cc1C(F)(F)F)c1ccc(Cl)cc1Cl | -3 | 3 | -12 | 0 | -5 | 17 | .
COc1cccc(C(C(=O)NC(C)(C)C)N(Cc2ccc(F)cc2)C(=O)CCC(=O)Nc2cc(C)on2)c1OC (stereo not given) | 4 | 2 | -5 | 4 | 2 | -8 | .
O=S(=O)(c1cc(F)ccc1F)N1CCC2(CC1)OCCN2S(=O)(=O)c1cccs1 | 5 | 3 | -8 | 10 | -1 | 4 | .
COc1ccc(NC(=O)COC(=O)CN2C(=O)C3CCCCC3C2=O)cc1 (stereo not given) | . | . | 4 | . | 3 | . | .
Oc1cccc2ccc(/C=C/c3ccccc3Cl)nc12 | 2 | 4 | 46* | 2 | -13 | -6 | 57*
O=C(COC(=O)/C=C/c1ccc(C(F)(F)F)cc1)NC1CCCC1 | 10 | 2 | 1 | -3 | -2 | 20 | .
CCCCCCCCCCCCCCCC[N+](C)(C)CC | 16 | -8 | 61* | 9 | 6 | -1 | 167*
C=CCn1c(=S)[nH]c2cc(C(=O)N3CCN(c4ccccc4OC)CC3)ccc2c1=O | 4 | 5 | -1 | 0 | 2 | 2 | .
CCN(CC)c1ccc(/C=C2\C(=O)N(c3nnc(C)c(=O)[nH]3)N=C2C)cc1 | -3 | 6 | 62* | 6 | 18 | 22 | 79*
CN(C1=C(NC(=O)c2ccc(Cl)cc2)C(=O)c2ccccc2C1=O)c1ccccc1 | 20 | 10 | 73* | -5 | 25 | 9 | 65*
CC1=NNC(=O)C1CC(=O)N/N=C(\C)c1ccco1 (stereo not given) | -1 | 3 | 0 | 6 | 1 | 8 | .
CCOc1cc(N2CCOCC2)c(OCC)cc1NC(C)C(=O)N1CCN(CC)CC1 (stereo not given) | . | 18 | 41* | 13 | -1 | 23 | 17
Cc1ccn2cc(-c3ccc(O)c(O)c3)nc2c1 | 11 | 14 | 44* | 2 | 4 | 2 | 65*
O=C(CCN1C(=O)/C(=C\c2ccccc2)SC1=S)NNC(=O)c1ccccc1O | 19 | 16 | 56* | 2 | 14 | -2 | 54*
CCc1ccc(NC(=O)CNCc2ccc(OC)c(OC)c2)cc1 | 5 | 1 | 0 | 9 | 0 | -1 | .
Cc1cc(F)ccc1S(=O)(=O)N1CCCOC1CNC(=O)C(=O)NCCCN1CCOCC1 (stereo not given) | 6 | 6 | 1 | -2 | -1 | -1 | .
SMILES | pPAFAH inh | PAFAH1B3 FP inh | HTRA1 inhibitor | PAFAH1B2 FP inh | DAGLB inhibitor | PAFAH2 inh | HTRA1 inh conf
O=C(NCCN1CCOCC1)c1ccc(Cl)c(S(=O)(=O)N2CCOCC2)c1 | 1 | 4 | -4 | 2 | 2 | 2 | .
Cc1ccc(Nc2c([N+](=O)[O-])ccc3c2=NC2(CCCCC2)N=3)cc1 | 6 | 21 | 37* | 10 | 22 | 22 | 75*
COc1ccc(NC(=O)Cn2nc(C(=O)O)c3ccccc3c2=O)cc1Cl | 1 | 1 | -5 | 2 | 1 | 2 | .
CCn1cc(Cl)c(C(=O)Nc2ccccc2C(N)=O)n1 | 2 | 10 | 7 | 1 | 1 | 1 | .
O=C1CC(=Nc2ccc([N+](=O)[O-])cc2)NN1c1c(Cl)cc(Cl)cc1Cl | . | . | 49* | . | 14 | . | 35
CCOc1cccc(CNc2ccc(O)cc2)c1OCc1ccc(Cl)cc1Cl | 31* | 16 | 60* | 10 | -1 | 4 | 29
Cc1cc(NC(=O)CSc2ncnc3sccc23)no1 | -2 | 1 | -14 | 3 | -2 | -2 | .
Oc1c(N=Nc2ccccn2)ccc2ccccc12 | 14 | -31 | 51* | 1 | 40* | 3 | 38*
CCOC(=O)C1=NS(=O)(=O)NC(C)=C1 | 6 | 2 | 10 | 3 | -1 | 3 | .
Clc1ccccc1C1Nc2cccc3cccc(c23)N1 | 12 | 9 | 48* | 0 | 5 | 7 | 28
O=C(NC12CC3CC(CC(C3)C1)C2)c1cccnc1 | 2 | -2 | -5 | 8 | -1 | 1 | .
Cc1ccc(S(=O)c2ccc([N+](=O)[O-])c3nonc23)cc1 (stereo not given) | . | . | 43* | . | 11 | . | 73*
O=C1OCC(c2ccccc2)=C1c1ccccc1 | 4 | 6 | -9 | -1 | -1 | 2 | .
CCOC(=O)C1=C(CS(=O)(=O)c2ccc(F)cc2)NC(=O)NC1c1ccc(O)c(O)c1 (stereo not given) | 18 | 6 | 48* | 0 | 8 | 8 | 52*
CCOc1cccc(CNc2ccc(O)cc2)c1OCc1ccccc1Cl | 32* | 6 | 52* | 5 | -1 | 2 | 15
Cc1cccc(NC(=O)NCc2ccc3c(c2)cc(C)n3C)c1 | -2 | 4 | 40* | -6 | 9 | 9 | -7
COc1ccc(N=Cc2cc(Cc3ccccc3Cl)cc([N+](=O)[O-])c2O)cc1OC | 16 | 6 | 12 | 8 | 19 | 15 | .
Nc1ccc(S(=O)(=O)NC2(C(F)(F)F)NC(=O)N(c3ccccc3F)C2=O)cc1 (stereo not given) | 0 | 10 | 2 | 12 | 5 | -4 | .
NS(=O)(=O)c1ccc(N/N=C/c2ccc(O)c(O)c2O)c([N+](=O)[O-])c1 | . | 12 | 78* | -1 | 17 | 6 | 67*
Cc1cc(S(=O)(=O)Nc2ccc(C(=O)NCCCN3CCCC3=O)cc2)ccc1F | 9 | -1 | 1 | 7 | 1 | 2 | .
CCN(CC)S(=O)(=O)c1ccc(/C=C/C(=O)OCC(=O)Nc2ccc(C(N)=O)cc2)cc1 | -2 | -10 | -10 | -4 | 3 | -7 | .
